Source: PubChem BioAssay AID624296 (National Center for Advancing Translational Sciences (NCATS), 2012)
The whole screen tested about 350,000 compounds, of which about 9,900 (2.8%) were called active. Entries that show only a call come without a potency. About 15% were inconclusive and are not listed. Only a selection was taken, and actives are over-represented in it overall. Values without a mark were called inactive. Calls come from the whole dose curve; as a rule, active = well fitted activation curve with a large enough effect; inconclusive = small, poorly fitted or top-dose-only effect; inactive = no such curve, though single readings can be large or run the other way.
Potency is the fitted concentration of half-maximal effect.

Assay: A quantitative high throughput screen for small molecules that induce DNA re-replication in MCF 10a normal breast cells. Note: nearly all actives have a fitted effect of over 50% in size.
Settings: MCF 10A DNA re-replication, Hoechst nuclear intensity, 48 h; series mostly up to 46.1 µM
With `OCC[C@H]1C[C@@H](O)[C@H](O)[C@@]2(OCCc3ccccc32)O1` the Potency was “inactive”.
With `Cc1ccc(NS(=O)(=O)c2ccc(C)c(NC(=O)COc3ccc4ccccc4c3)c2)c(C)c1` the Potency was “inactive”.
With `Cc1ccc(C(=O)NCCNC(=O)c2ccccc2)cc1` the Potency was “inactive”.
For `COCCN(C(=O)C(C)N1C(=O)c2ccccc2C1=O)c1c(N)n(CC(C)C)c(=O)[nH]c1=O` (stereo not drawn), the Potency was “inactive”.
For `Cc1c(Cl)cccc1NC(=O)CC1SC(=NCC2CCCO2)NC1=O` (stereo not drawn), the Potency was “inactive”.
With `Cc1cccc(N=C2NC(=O)/C(=C/c3cn(C)c4ccccc34)S2)c1` the Potency was 10.3 µM (active).
In the case of `COc1ccccc1C(=O)CSc1cccc[n+]1[O-]`, the Potency is reported as “inactive”.
With `O=C(Nc1cccc(Br)c1)C1CC(=O)N(C2CCCC2)C1` (stereo not drawn) the Potency was “inactive”.
For `COc1ccc(Nc2ccc([N+](=O)[O-])cn2)cn1`, the Potency was “inactive”.
In the case of `NN=C(NN=Cc1ccccc1)c1ccccc1`, the Potency is reported as “inactive”.
In the case of `CCCCN(C(=O)c1cccc(N2C(=O)c3ccccc3C2=O)c1)c1c(N)n(CCCC)c(=O)[nH]c1=O`, the Potency is reported as “inactive”.
With `O=C(Nc1cccnc1)c1ccc(Cl)c([N+](=O)[O-])c1` the Potency was 20.6 µM (active).
With `Cc1ccc(C(=O)Nc2sc(Cc3ccc4c(c3)OCO4)c(C)c2C(N)=O)cc1` the Potency was 4.11 µM (active).
For `Cc1nn(Cc2ccc(Cl)cc2)c(Cl)c1/C=N/NC(=O)c1cccnc1`, the Potency was “inactive”.
With `O=c1oc2ccccc2c(=O)c2ccccc12` the Potency was “inactive”.
In the case of `Cc1ccc(S(=O)(=O)N2CCC(C(=O)N3CCCCCCC3)CC2)cc1`, the Potency is reported as “inactive”.
With `O=C(N/N=C/c1ccccn1)c1cccnc1` the Potency was “inactive”.
For `COc1ccc(CCNC(=O)Cn2c(=O)n(CC3CCCO3)c(=O)c3ccccc32)cc1OC` (stereo not drawn), the Potency was “inactive”.
For `COc1ccc(/C(C)=N/NC(=O)CCC(=O)Nc2ccc(Cl)cc2Cl)c(OC)c1`, the Potency was “inactive”.
In the case of `N#CCC(=O)Nc1ccc(C(=O)OCC(=O)Nc2sc3c(c2C#N)CCCC3)cc1`, the Potency is reported as “inactive”.
For `Cc1cc(C)nc(S/C=C/C(=O)c2ccccc2)n1`, the Potency was 1.3 µM (active).
In the case of `COc1nc(-c2ccc(Cl)cc2)ccc1-c1noc(-c2cccs2)n1`, the Potency is reported as 6.51 µM (active).
For `Cc1ccc(CCC(=O)Nc2ncc(Cc3cc(Cl)ccc3Cl)s2)o1`, the Potency was 1.16 µM (active).
With `CCCCNS(=O)(=O)CCNCc1ccccc1OC` the Potency was “inactive”.
With `O=[N+]([O-])c1ccc(O)c(/C=N/Nc2ccccc2[N+](=O)[O-])c1` the Potency was “inactive”.
For `CC(C)(C)c1nnc2sc(SCC(O)=C(C#N)c3nc4ccccc4[nH]3)nn2c1=O`, the Potency was “inactive”.
In the case of `O=C(NCC1(N2CCCCC2)CCCCC1)c1cccc(S(=O)(=O)Nc2ccccc2Cl)c1`, the Potency is reported as “inactive”.
With `O=c1c2ccccc2[nH]c(=S)n1CCN1CCC(=C(c2ccc(F)cc2)c2ccc(F)cc2)CC1` the Potency was 18.4 µM (active).
With `O=C(COC(=O)c1cccnc1Cl)NC12CC3CC(CC(C3)C1)C2` the Potency was “inactive”.
In the case of `CC1CN(C(=O)c2cc(COc3c(F)cccc3F)on2)CCN1C` (stereo not drawn), the Potency is reported as “inactive”.
With `CCOc1ccc(-c2cc(C(=O)N/N=C/c3ccc(O)cc3)c3ccccc3n2)cc1` the Potency was 2.06 µM (active).
For `O=C(O)/C=C/c1cn(-c2ccccc2)nc1-c1cccs1`, the Potency was “inactive”.
With `O=C1c2ccccc2C(=O)C1c1ccccc1F` the Potency was “inactive”.
With `CC(=O)Nc1cc(C(=O)O)ccc1S(=O)(=O)c1ccc(Cl)cc1` the Potency was “inactive”.
In the case of `Cc1onc(-c2ccccc2Cl)c1C(=O)OCc1nnc(-c2ccccc2)o1`, the Potency is reported as “inactive”.
For `C[C@H](CO)N1C[C@H](C)[C@@H](CN(C)Cc2ccc(-c3ccccc3)cc2)Oc2ccc(NC(=O)Cn3cnnn3)cc2C1=O`, the Potency was “inactive”.
In the case of `O=C(NCC1CCCO1)c1cc(-c2ccccc2)nc2ccccc12` (stereo not drawn), the Potency is reported as “inactive”.
In the case of `COc1ccc(OCCNC(=O)c2cc(C3CC3)nc3c2cnn3C(C)C)cc1`, the Potency is reported as “inactive”.
In the case of `COc1cc(NC(=O)c2ccccc2NS(=O)(=O)c2ccc(Cl)s2)cc(OC)c1`, the Potency is reported as 14.6 µM (active).
With `COc1ccc(C(C)(C)C)cc1NC(=O)CCN1C(=O)C2CCCCC2C1=O` (stereo not drawn) the Potency was “inactive”.
With `COc1ccc(NS(=O)(=O)c2cccc(C(=O)NCCc3ccc(S(N)(=O)=O)cc3)c2)cc1` the Potency was “inactive”.
With `FC(F)(F)c1nnc2ccc(N3CCN(c4ccccc4)CC3)nn12` the Potency was “inactive”.
For `O=C(CN1C(=O)NC2(CCOc3ccccc32)C1=O)NCc1ccc(F)cc1` (stereo not drawn), the Potency was “inactive”.
For `c1ccc2cc3c(NCCN4CCOCC4)ccnc3cc2c1`, the Potency was 4.61 µM (active).
In the case of `CC1CC(=NNC(=O)C2COc3ccccc3O2)CC(C)(C)C1` (stereo not drawn), the Potency is reported as “inactive”.
With `CNS(=O)(=O)c1ccc(C(=O)NCC(=O)NCCc2ccc3c(c2)OCCO3)cc1` the Potency was “inactive”.
For `Cc1cc(C)c2nc(N3CCCC3)c(C#N)cc2c1`, the Potency was “inactive”.
For `O=C(OCCN1C(=O)c2ccccc2C1=O)[C@@H]1CC(O)CN1S(=O)(=O)c1ccccc1[N+](=O)[O-]` (stereo partly drawn), the Potency was “inactive”.
For `CC(C)(C)c1ccc(C(=O)NCC(=O)OCN2C(=O)c3ccccc3C2=O)cc1`, the activity, positive = re-replication was -182% [at 0.0737 µM].
For `O=S(=O)(c1ccc(F)cc1)N1CCN(Cc2ccccc2C(F)(F)F)CC1`, the Potency was “inactive”.
For `O=C(NCc1ccccc1)C1=C[C@H](C2CC2)C[C@H](OCc2ccc(CO)cc2)O1`, the Potency was “inactive”.
For `CC(OC(=O)CN1C(=O)COc2ccccc21)C(=O)NCc1ccc(F)cc1` (stereo not drawn), the Potency was “inactive”.
For `C#CCOCCOCCOCCNc1nc(N2CCN(C(=O)[C@H](CCC(=O)O)n3cc(CN)nn3)CC2)nc(N2CCN(C(=O)[C@H](CCC(=O)O)n3cc(CN)nn3)CC2)n1`, the Potency was “inactive”.
With `Cc1ccc2nc(-c3ccncc3)cc(C(=O)Nc3ccc(OC(F)F)cc3)c2c1` the Potency was 14.6 µM (active).
For `OC(c1nc2ccc(F)cc2[nH]1)C(O)c1nc2ccc(F)cc2[nH]1` (stereo not drawn), the Potency was “inactive”.
With `CN(C)C(=O)N=NC(=O)N(C)C` the Potency was “inactive”.
For `CCS(=O)(=O)Nc1cccc(-c2cc(-c3ccccc3)c3cc(C)ccc3n2)c1`, the Potency was 14.6 µM (active).
With `CN(CCc1ccccc1)C(=O)c1cccc(NC(=O)Cc2ccc([N+](=O)[O-])cc2)c1` the Potency was “inactive”.
With `O=C(c1cn(-c2ccccc2)nc1-c1cccnc1)N1CCN(S(=O)(=O)c2ccccc2F)CC1` the Potency was “inactive”.
With `CCOC(=O)CNC(=O)N1c2ccccc2Sc2ccccc21` the Potency was “inactive”.
For `O=C(CCNC(=O)c1ccccc1)Nc1nc2ccccc2s1`, the Potency was “inactive”.
In the case of `CCOc1cc(CN2CCCC(CO)(Cc3ccc(F)cc3F)C2)ccc1OC` (stereo not drawn), the Potency is reported as 3.66 µM (active).
For `CC1(C)C[C@H]2C3=CCC4[C@@]5(C)CC[C@H](O)[C@](C)(CO)C5CC[C@@]4(C)[C@]3(C)C[C@@H](O)[C@@]2(CO)[C@@H](O)[C@@H]1O` (stereo partly drawn), the Potency was “inactive”.
With `CC1=CC(C)(C)Nc2ccc(OC(=O)CN3C(=O)C4CCCCC4C3=O)cc21` (stereo not drawn) the Potency was 7.31 µM (active).
With `CCOc1ncccc1C(=O)OCC(=O)Nc1cccc(S(=O)(=O)N2CCCCCC2)c1` the Potency was “inactive”.
For `CC(=O)Oc1ccc(C(C)=O)c2c1OCCO2`, the Potency was “inactive”.
With `O=S1(=O)CCOC[C@H](Cc2ccccc2)N1Cc1ccccc1Br` the Potency was “inactive”.
In the case of `O=C(CSc1cccc[n+]1[O-])c1ccc(Cl)cc1`, the Potency is reported as “inactive”.
In the case of `O=C1NCC(c2ccccc2)(c2ccccc2)C(=O)N1`, the Potency is reported as “inactive”.
For `CC(C)(C)OC(=O)C[C@@H]1C/C=C\C[C@@H](CC(=O)N[C@H](CO)Cc2ccccc2)C(=O)NCCOC1=O`, the Potency was “inactive”.
For `O=C(N/N=C/c1ccc([N+](=O)[O-])o1)c1cccc(S(=O)(=O)N2CCOCC2)c1`, the Potency was “inactive”.
In the case of `COc1cc(C)ccc1OCC(=O)OCC(=O)c1ccc[nH]1`, the Potency is reported as “inactive”.
In the case of `C#CCOCCOCCOCCNc1nc(N2CCN(C(=O)[C@H](CO)n3cc([C@@H](N)C(C)C)nn3)CC2)nc(N2CCN(C(=O)[C@H](CCC(=O)O)n3cc([C@@H](N)[C@H](C)CC)nn3)CC2)n1`, the Potency is reported as “inactive”.
With `COC(C/C=C/C(=O)[C@@H](C)OCc1ccccc1)OC` the Potency was 18.4 µM (active).
With `Cc1ccc(C(=O)NNC(=O)CSc2nnc3ccccn23)cc1` the Potency was “inactive”.
In the case of `Cc1coc2c(O)cc3c(c12)OC1(N2CCCCC2)C(=O)NCCCC31` (stereo not drawn), the Potency is reported as 18.4 µM (active).
With `O=C(Nc1cccc(S(=O)(=O)NC2=NCCC2)c1)c1ccc(F)cc1F` the Potency was “inactive”.
In the case of `CNc1nc(=O)n(C2CCCO2)cc1C` (stereo not drawn), the Potency is reported as “inactive”.
In the case of `CCN(c1ccccc1)S(=O)(=O)c1cc(C(=O)NCc2ccccn2)ccc1C`, the Potency is reported as “inactive”.
For `COc1cc(C(c2c(NC(=O)c3ccco3)sc(C)c2C)N2CCOCC2)cc(OC)c1OC` (stereo not drawn), the Potency was “inactive”.
In the case of `CSCCC(NC(=O)c1ccccc1)C(=O)N1CCCCCCC1` (stereo not drawn), the Potency is reported as “inactive”.
For `CC(C)c1ccc(C=NNc2ccc([N+](=O)[O-])cn2)cc1`, the Potency was 6.51 µM (active).
For `Cc1nc(-c2ccccc2)sc1C(=O)/C=C/N(C)C`, the Potency was “inactive”.
For `O=C(c1cccnc1)N(Cc1ccccc1)C(=O)c1cccnc1`, the Potency was “inactive”.
With `O=C(Nc1cc(-c2ccccc2)nn1-c1ccccc1F)c1ccc([N+](=O)[O-])cc1` the Potency was “inactive”.
For `COc1ccccc1N1CCN(C(=O)C2Cc3ccccc3CN2C(=O)c2ccco2)CC1` (stereo not drawn), the Potency was “inactive”.
With `COc1ccc(/C=C/C(=O)N2CCCC2)cc1OC` the Potency was “inactive”.
With `Cc1ccc(C)c(NC(=O)COC(=O)c2nn(C)c(=O)c3ccccc23)c1` the Potency was “inactive”.
With `COc1ccccc1-c1sc2ccccc2c1C#CC1(O)CCCCC1` the Potency was 18.4 µM (active).
In the case of `COc1cc(OC)c(C(=O)NNC(=O)c2ccccc2-n2cccc2)cc1OC`, the Potency is reported as “inactive”.
With `O=C(Cc1ccc(NC(=O)C2CCCN(C(=O)CCc3ccccc3)C2)cc1)Nc1ccc(C(=O)N2CCOCC2)cc1` (stereo not drawn) the Potency was “inactive”.
For `NS(=O)(=O)c1ccc(CNC(=O)c2cccc(S(=O)(=O)N3CCc4ccccc43)c2)cc1`, the Potency was “inactive”.
For `O=C(COC(=O)/C=C/c1ccc2c(c1)OCO2)NC1CCS(=O)(=O)C1` (stereo not drawn), the Potency was “inactive”.
In the case of `CS(=O)(=O)N(CC(O)Cn1c2ccccc2c2ccccc21)c1cccc2ccccc12` (stereo not drawn), the Potency is reported as 16.4 µM (active).
In the case of `Cc1ccc(N=C2NC(=O)/C(=C/C=C/c3ccco3)S2)cc1C`, the Potency is reported as 7.31 µM (active).
In the case of `CCN(CC)c1ccc(NC(=O)CN2C(=O)NC3(CCc4ccccc43)C2=O)cc1` (stereo not drawn), the Potency is reported as “inactive”.
With `COc1ccc(S(=O)(=O)N2CCOCC2)cc1NC(=O)Cc1coc2cc(C)ccc12` the Potency was “inactive”.
In the case of `COc1cc(OC)cc(-c2c(-c3cccs3)c3cc(-c4ccc(OC)nc4)ccc3n2C)c1`, the Potency is reported as “inactive”.
